Test systems include MAP3K15; MAP3K1; MAP3K2; MAP3K3; MAP3K4; MAP4K2; MAP4K3; MAP4K4; MAP4K5; MAPKAPK2; MAPKAPK5; MARK1; MARK2; MARK3; MARK4; MAST1.
Holding throughout (conditions): concentration: 1 μM,replicates: in singlicate; n = 1
The next test relates to T1, MEK1.
T1 construct: gene MAP2K1

A further test relates to T2, MEK2.
T2 construct: gene MAP2K2

The next test has as its system T3, MEK3.
T3 construct: gene MAP2K3

In a further test the test system is T4, MEK4.
T4 construct: gene MAP2K4
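Note: KINOMEscan kinase panel screen.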

In the case of `Cc1n[nH]c2cc(Nc3ccnc(Nc4cccc(CN5CCOCC5)c4)n3)ccc12` [GW682569], the “%Inh” value is on record as 0% with MAP3K15; 29% in the test on MAP3K1; 8% in the test on MAP3K2; 0% with MAP3K3; 0% in the test with MAP3K4; 5% in the test on MAP4K2. The “%Inh” value in the test on MAP4K3 was 0%; with MAP4K4, 10%; in the test on MAP4K5 it was 14%; in the test with MAPKAPK2 it was 0%; in the test with MAPKAPK5 it was 0%; in the test with MARK1, 4%. For the same compound, the “%Inh” value in the test on MARK2 is reported as 9%; in the test on MARK3 it was 0%; in the test on MARK4, 0%; in the test on MAST1 it was 16%; with MEK1 it was 14%; in the test on MEK2 it was 0%. The “%Inh” value in the test on MEK3 is 11%; in the test on MEK4, 16%.
Turning to `COc1cccc(C2=C(Nc3cccc(Cl)c3)C(=O)NC2=O)c1` [SB-341556], the “%Inh” value was 21% with MAP3K15; 28% in the test on MAP3K1; 17% in the test with MAP3K2; 29% in the test with MAP3K3; 15% with MAP3K4; 0% with MAP4K2. In addition, the “%Inh” value stood at 84% in the test with MAP4K3; 19% with MAP4K4; 2% with MAP4K5; 20% with MAPKAPK2; 0% in the test with MAPKAPK5; 0% in the test with MARK1. Also, the “%Inh” value in the test with MARK2 amounted to 0%; in the test on MARK3 it was 17%; in the test with MARK4 it was 0%; in the test on MAST1 it was 0%; with MEK1, 0%; in the test with MEK2, 0%. Further, the “%Inh” value is 15% with MEK3 and 4% with MEK4.
Take `Cc1ccc2c(-c3ccnc(Nc4ccc(C(F)(F)F)cc4)n3)cnn2n1` [GW819776]: the “%Inh” value with MAP3K15 came out at 10%; in the test on MAP3K1, 0%; in the test with MAP3K2, 20%; in the test on MAP3K3, 0%; in the test with MAP3K4 it was 0%; with MAP4K2 it was 0%. The “%Inh” value in the test with MAP4K3 worked out at 0%; in the test on MAP4K4, 0%; in the test on MAP4K5 it was 0%; in the test with MAPKAPK2 it was 0%; in the test on MAPKAPK5, 0%; in the test on MARK1 it was 17%. Further, the “%Inh” value came to 0% with MARK2; 0% with MARK3; 32% with MARK4; 41% with MAST1; 32% in the test with MEK1; 40% in the test with MEK2. Also, the “%Inh” value in the test with MEK3 came out at 90.7%; in the test on MEK4, 63%.
Consider `Nc1nccc(-c2ccc3c(N)n[nH]c3c2)n1` [GSK1034945], for which the “%Inh” value was determined as 0% in the test on MAP3K15; 20% with MAP3K1; 10% in the test on MAP3K2; 0% with MAP3K3; 5% in the test on MAP3K4; 67% in the test with MAP4K2. Besides, the “%Inh” value in the test with MAP4K3 worked out at 4%; in the test with MAP4K4 it was 6%; in the test on MAP4K5, 0%; in the test on MAPKAPK2 it was 79%; in the test on MAPKAPK5, 0%; in the test with MARK1 it was 0%. Besides, the “%Inh” value with MARK2 is 0%; in the test with MARK3 it was 0%; in the test on MARK4, 7%; in the test with MAST1 it was 0%; in the test with MEK1 it was 0%; in the test on MEK2, 0%. For the same compound, the results for the “%Inh” value in the test with MEK3 and in the test on MEK4 were 0% and 8%, respectively.
Take `COC(=O)Nc1nc2cc(Oc3ccc(NC(=O)Nc4cc(C(F)(F)F)ccc4Cl)cc3)ccc2[nH]1.Cl` [GW697465]: the “%Inh” value with MAP3K15 is on record as 0%; in the test on MAP3K1, 14%; with MAP3K2, 0%; with MAP3K3, 0%; with MAP3K4, 1%; with MAP4K2, 0%. The “%Inh” value with MAP4K3 was found to be 0%; in the test with MAP4K4, 12%; with MAP4K5, 23%; with MAPKAPK2 it was 14%; in the test on MAPKAPK5 it was 0%; in the test with MARK1, 0%. Moreover, the “%Inh” value with MARK2 is 0%; with MARK3, 0%; with MARK4 it was 0%; in the test with MAST1 it was 14%; with MEK1, 25%; with MEK2 it was 0%. Further, the “%Inh” value was 0% in the test with MEK3 and 4% in the test with MEK4.
As for `C[C@@H](Oc1cc(-n2cnc3cc(-c4ccncc4)ccc32)sc1C(N)=O)c1ccccc1Cl` [GSK479719], the “%Inh” value in the test with MAP3K15 was determined as 18%; in the test on MAP3K1 it was 91.9%; with MAP3K2 it was 10%; with MAP3K3, 1%; with MAP3K4 it was 13%; with MAP4K2, 24%. Further, the “%Inh” value was 65% with MAP4K3; 13% in the test with MAP4K4; 85% with MAP4K5; 0% with MAPKAPK2; 0% with MAPKAPK5; 0% in the test on MARK1. Also, the “%Inh” value in the test on MARK2 came out at 100%; in the test on MARK3, 1%; with MARK4 it was 12%; with MAST1, 0%; in the test with MEK1, 0%; in the test on MEK2 it was 0%. For the same compound, the “%Inh” value is 0% in the test with MEK3 and 37% with MEK4.
As for `Cc1ccc(Nc2ccnc(Nc3ccc4c(c3)CS(=O)(=O)C4)n2)cc1O.Cl` [GW579362], the “%Inh” value in the test on MAP3K15 was 0%; in the test on MAP3K1, 27%; in the test on MAP3K2 it was 88%; in the test with MAP3K3 it was 73%; in the test on MAP3K4, 29%; in the test on MAP4K2, 22%. In addition, the “%Inh” value with MAP4K3 stood at 0%; in the test on MAP4K4, 52%; in the test with MAP4K5, 33%; in the test with MAPKAPK2 it was 0%; with MAPKAPK5 it was 0%; with MARK1 it was 0%. Besides, the “%Inh” value is reported as 17% in the test with MARK2; 0% with MARK3; 5% in the test with MARK4; 0% in the test on MAST1; 84% in the test with MEK1; 62% with MEK2. The figures for the “%Inh” value with MEK3 and with MEK4 were 92% and 90.9%, respectively.
As for `CN(c1cccc(CNc2nc(Nc3ccc4c(c3)CC(=O)N4)ncc2C(F)(F)F)c1)S(C)(=O)=O`, the “%Inh” value turned out to be 0% in the test with MAP3K15; 0% in the test with MAP3K1; 44% in the test on MAP3K2; 11% with MAP3K3; 3% with MAP3K4; 0% in the test on MAP4K2. For the same compound, the “%Inh” value with MAP4K3 is 18%; in the test on MAP4K4, 34%; with MAP4K5, 0%; with MAPKAPK2, 0%; in the test on MAPKAPK5, 0%; in the test on MARK1, 47%. Moreover, the “%Inh” value in the test on MARK2 is 39%; with MARK3, 66%; in the test with MARK4, 56%; in the test with MAST1, 0%; in the test on MEK1, 0%; with MEK2, 43%. The entries for the “%Inh” value with MEK3 and with MEK4 were 62% and 35%, respectively.
For the compound `Cn1ccc2ncnc(Oc3ccc(NC(=O)Nc4cccc(C(F)(F)F)c4)c(Cl)c3)c21`, the “%Inh” value in the test with MAP3K15 is given as 0%; with MAP3K1, 0%; in the test with MAP3K2, 6%; in the test with MAP3K3 it was 0%; in the test on MAP3K4, 4%; with MAP4K2, 6%. In addition, the “%Inh” value with MAP4K3 came to 0%; in the test on MAP4K4 it was 12%; in the test on MAP4K5, 1%; in the test on MAPKAPK2, 0%; in the test on MAPKAPK5, 0%; in the test with MARK1, 0%. The “%Inh” value came out at 6% in the test with MARK2; 0% in the test with MARK3; 0% with MARK4; 0% in the test on MAST1; 0% in the test with MEK1; 25% in the test on MEK2. Moreover, the entries for the “%Inh” value in the test on MEK3 and in the test on MEK4 were 0% and 6%, respectively.
For the compound `NC(=O)Nc1sc(-c2ccc(F)cc2)cc1C(N)=O` [GW789449], the “%Inh” value came out at 16% with MAP3K15; 10% with MAP3K1; 85% with MAP3K2; 72% with MAP3K3; 18% in the test with MAP3K4; 23% with MAP4K2. The “%Inh” value in the test with MAP4K3 is given as 0%; in the test on MAP4K4, 26%; with MAP4K5, 13%; in the test with MAPKAPK2, 0%; in the test with MAPKAPK5, 0%; in the test with MARK1, 0%. The “%Inh” value in the test on MARK2 came out at 8%; with MARK3, 0%; in the test with MARK4 it was 1%; in the test with MAST1, 46%; in the test on MEK1, 30%; in the test on MEK2 it was 40%. For the same compound, the “%Inh” value in the test on MEK3 is listed as 83%; with MEK4, 24%.
`NC(=O)c1ccc(-c2cc3ncnc(SCC(=O)O)c3s2)cc1`: the “%Inh” value in the test on MAP3K15, with MAP3K1, with MAP3K2, with MAP3K3, in the test on MAP3K4 and in the test on MAP4K2 was 0% each time. Besides, the “%Inh” value is 0% in the test on MAP4K3; 5% with MAP4K4; 1% in the test on MAP4K5; 0% with MAPKAPK2; 0% in the test on MAPKAPK5; 0% with MARK1. For the same compound, the “%Inh” value in the test with MARK2 stood at 8%; in the test with MARK3, 0%; in the test on MARK4, 0%; with MAST1 it was 0%; in the test with MEK1 it was 0%; with MEK2 it was 34%. Also, the results for the “%Inh” value with MEK3 and in the test on MEK4 were 9% and 0%, respectively.

Source of the values: PMC5540273 (PLoS ONE, 2017).
